Vif-APOBEC3G blk: Vif-A3G binding inhibition; Q9HC16; HeLa A3G-eYFP + Vif (tagged APOBEC3G with the HIV-1 protein that degrades it), YFP fluorescence, overnight; AID 602310; Potency, µM (highest dose often 46.1 µM), inactives show at the highest dose activity, negative = active, hits mostly inhibitors; hit rate 0.076% among 410,000; note: potency is the fitted concentration of half-maximal effect; % is set by controls: 0 for no effect and ±100 for the full control effect; nearly all actives have a fitted effect of over 60% in size
Target sequence (Q9HC16 whole entry, looked up): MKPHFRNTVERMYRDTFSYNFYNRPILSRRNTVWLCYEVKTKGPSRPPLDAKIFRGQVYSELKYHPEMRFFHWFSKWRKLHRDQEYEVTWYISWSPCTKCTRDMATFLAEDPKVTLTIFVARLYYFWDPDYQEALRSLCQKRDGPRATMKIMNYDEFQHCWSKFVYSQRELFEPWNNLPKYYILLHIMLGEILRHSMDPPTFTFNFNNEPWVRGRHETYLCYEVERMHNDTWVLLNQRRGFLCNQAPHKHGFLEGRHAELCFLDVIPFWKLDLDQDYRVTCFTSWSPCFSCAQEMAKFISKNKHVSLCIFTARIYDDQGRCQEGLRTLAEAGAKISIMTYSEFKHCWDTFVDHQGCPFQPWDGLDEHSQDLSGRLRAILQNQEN
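HeLa cells stably expressing Vif and C-terminally eYFP-tagged A3G, seeded overnight at 37 deg C, then exposed to compound by pintool overnight at 37 deg C. Rise in yellow fluorescence (Ex 488/Em 500-530, Acumen) marks blocked Vif-driven A3G degradation.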
IL-1B inflam inh: blocks inflammasome-driven IL-1 beta release; THP-1 LPS/ATP IL-1B secretion, AlphaLISA, 16 h; hits give low values; activity change, % at 57.5 µM; hit rate 4.7% among 360,000; in the data active = activity change below about -50%; inconclusive = mostly about -30% to -49%; note: % is set by controls: 0 for no effect and ±100 for the full control effect
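THP-1 cells pretreated 1 hr with compounds (up to 57.5 uM final), then stimulated with LPS (250 ng/mL final) plus ATP (1.25 mM final); secreted IL-1B measured by AlphaLISA after 16 hr, decreased signal indicating inhibition.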
SW480 rerep: induces DNA re-replication in SW480 colon adenocarcinoma cells. SW480 DNA re-replication, Hoechst DNA content imaging, 48 h. Potency, µM (top dose mostly 46.1 µM), inactives show at the top dose re-replication activation, actives largely listed as activators. hit rate 1.8% among 340,000. AID 624297; note: potency is the fitted concentration of half-maximal effect; % of control where 0% means no effect; nearly all actives have a fitted effect of over 55% in size
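250 cells/well; 23 nL cpd via pin tool; 48 hr, 37 C, 5% CO2; Hoechst 40 min; imager read of total nuclear intensity, ex 405/em 500-530 nm.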
MCF10A rereplic: induces DNA re-replication in MCF 10a normal breast cells; MCF 10A DNA re-replication, Hoechst nuclear intensity, 48 h; Potency, µM (titrated, usually from 46.1 µM), for inactives: top-dose activity, positive = re-replication, actives largely listed as activators; hit rate 2.9% among 350,000; AID 624296; note: potency is the fitted concentration of half-maximal effect; % of control where 0% means no effect; nearly all actives have a fitted effect of over 50% in size
Vif-A3F inh: Vif-A3F binding inhibition; hit rate 0.2% among 390,000; HeLa A3F-eYFP + Vif (tagged APOBEC3F with the HIV-1 protein that degrades it), YFP fluorescence increase; Potency, µM (titrated, usually from 46.1 µM), inactives show at the top dose activity, negative = active; note: potency is the fitted concentration of half-maximal effect; % of control where 0% means no effect; nearly all actives have a fitted effect of over 65% in size
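Fluorescence increase (Ex 488/Em 500-530) after overnight compound treatment at 37 deg C flags inhibition of Vif-driven A3F-eYFP loss in stable HeLa A3F-eYFP/Vif cells seeded overnight beforehand.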
Giardia killer: Giardia lamblia killing. hit rate 0.15% among 340,000. Giardia lamblia trophozoite viability. activity change, % at 7.66 µM, hits read low; in the data active = activity change below about -80%; inconclusive = between about -30% and that limit;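 note: parasites exposed to compound for two days anaerobically before the ATP read; % is set by controls: 0 for no effect and ±100 for the full control effect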
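Trophozoites 100 cells/well + cpd; 48 hrs, 37 deg C, anaerobic. ATPLite 1-Step added, 15-30 min RT, luminescence read (ATP-based viability).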
* marks the source's active call; other numbers are inactive results; i = inactive; ? = inconclusive; / = not tested or not shown; [ ] = dose if it differs, or a comment. A selection: hits, their analogues and other compounds. The true share with any hit is near 6.9%. Unless noted, calls come from the whole dose curve; as a rule, active = well fitted curve in the direction sought with a large enough effect; inconclusive = small, poorly fitted or top-dose-only effect, or another doubt; inactive = no such curve, though single readings can be large; an effect the other way counts as inactive or inconclusive.

SMILES | Vif-APOBEC3G blk | IL-1B inflam inh | SW480 rerep | MCF10A rereplic | Vif-A3F inh | Giardia killer
COc1cc(C(C)=O)ccc1OCCCN1CCC(Cc2ccccc2)CC1 | 2% | -55* | 15% | 3% | -1% | 3
COCCN(CCOC)Cc1c(O)ccc2c1O/C(=C\c1ccc(C)o1)C2=O | -1% | 28 | 13% | 12% | 25µM* | -15
Cc1ccc(N/C=C2/Sc3ccccc3NC2=O)cc1 | ? | 13 | 3% | 18µM* | ? | -25
Nc1nonc1-n1nnc(C(=O)N/N=C/c2ccc(Br)cc2)c1CSC1=NCCS1 | -22% | -102* | ? | ? | -3% | 10
Cc1nc(NC(=O)c2ccccc2)sc1-c1csc(NCc2ccccc2)n1 | 0% | ? | 0% | 9% | 2% | -14
Cc1cc(Cl)ccc1OCCCC(=O)NCCN1C(=O)S/C(=C\c2cccnc2)C1=O | 1% | -54* | -5% | 25% | -1% | -1
CC(OC(=O)C1=Cc2ccccc2OC1)C(=O)NC1CCCC1 (configuration not stated) | 2% | 0 | 15% | -5% | -1% | -14
COc1ccc(-c2ccc3oc(-c4ccc(OC)cc4)c(C#CCO)c3c2)cc1 | -14% | ? | 26µM* | ? | 3% | -22
C#CCOCCOCCOCCNc1nc(N2CCN(C(=O)CCCCCCCCCCNC(=O)[C@H]([C@@H](C)CC)n3cc(CCCCN=C(N)N)nn3)CC2)nc(N2CCN(C(=O)CCCCCCCCCCNC(=O)[C@H](CCCCN)n3cc(C)nn3)CC2)n1 | -23% | -112* | ? | ? | 7% | -23
Cc1ccc(C(=O)N2CCc3ccccc32)cc1C | -1% | 23 | -5% | -7% | 1% | 14
O=C(O)c1cc(N/N=C/c2ccc(-c3ccc(F)cc3)o2)ccc1Cl | -1% | 4 | 18µM* | 18µM* | -6% | -15
COc1ccc(C)cc1NC(=O)NCc1ccc2c(c1)CCN2C(=O)c1ccccc1 | 2% | / | / | / | 1% | /
O=Cc1c[nH]c2cccc(OCc3ccccc3)c12 | -22% | -79* | 9% | ? | 1% | 25
COc1ccc(-c2oc3ncn(CCN4CCOCC4)c(=N)c3c2-c2ccc(OC)cc2)cc1 | 3% | -53* | ? | 13µM* | -3% | 22
COc1ccc(NC(=O)c2cccc3c(-c4cnn(C)c4)coc23)cc1 | -18% | ? | / | / | / | /
CCc1nc2ccc(C(=O)N(C)Cc3ccccc3)cn2c1N(CC)Cc1cccc(Br)c1 | -8% | ? | / | / | / | /
Cc1ccc(-n2cc(CNCCCn3ccnc3C)c(-c3ccc(F)cc3)n2)cc1 | -21% | -84* | ? | ? | -14% | 12
COc1ccccc1CNC(=O)c1ccc(N2CCCC2)c(NC(=O)NCc2ccccc2)c1 | -3% | / | / | / | 5% | /
COc1ccc(/C=C/CN2CCN(Cc3ccc(F)cc3)C(CCO)C2)cc1 (configuration not stated) | 2% | -55* | 4% | ? | 0% | 6
COC(=O)c1cc(Nc2nc3ccccc3nc2NS(=O)(=O)c2ccc(C)cc2)ccc1Cl | -7% | / | / | / | 11µM* | /
O=C(Nc1cccc([N+](=O)[O-])c1)c1cc2ccccc2cc1O | 3% | ? | ? | ? | -6% | 3
CNC(=S)N(CCc1c(C)[nH]c2ccc(C)cc12)Cc1cccs1 | -7% | -1 | 30% | 3.7µM* | -2% | 13
CCCc1[nH]nc2c1C(c1ccccc1OC)C(C#N)=C(N)O2 (configuration not stated) | -12% | -53* | 3% | 8% | 0% | -4
Cc1cc2n(n1)CCCN2C(=O)Nc1cccc(C)c1C | 2% | / | / | / | -17% | /
Cc1cc(C)c2nc(N(CCCN(C)C)C(=O)c3ccc(S(=O)(=O)N4CCCCCC4)cc3)sc2c1 | -6% | -96* | ? | ? | -4% | 7
SMILES | Vif-APOBEC3G blk | IL-1B inflam inh | SW480 rerep | MCF10A rereplic | Vif-A3F inh | Giardia killer
CN(C)S(=O)(=O)Oc1ccsc1C(=O)Nc1ccc(Cl)c(Cl)c1 | -21% | -19 | 10% | ? | -3% | -7
O=C(CN1CC[n+]2c(-c3ccccc3)csc21)c1ccc(Br)cc1 | 4% | -54* | -8% | 6% | -3% | -19
Cc1cccc(N(C(=O)c2nsc(Cl)c2Cl)C(C(=O)NC2CCCC2)c2ccc(O)cc2)c1C (configuration not stated) | -5% | -73* | ? | 17% | 0% | -2
O=C(Oc1cccc2cccnc12)c1ccco1 | ? | 34 | ? | ? | -7% | -9
CCSc1n[nH]c2nc3c(c(=O)n12)C1(CCCC1)Cc1ccccc1-3 | 0% | 18 | -2% | ? | -12% | -16
COc1cc(-c2cc(C(=O)Nc3cccc(C(C)=O)c3)c3ccccc3n2)cc(OC)c1OC | -7% | -19 | 2% | ? | 4% | -9
Cc1cc(OCC(=O)NCCc2c[nH]c3ccccc23)c2c(C)cc(=O)oc2c1 | 2% | -90* | -19% | 4% | 4% | -11
COc1ccc(N(C(=O)c2cnccn2)C(C(=O)NC2CCCCC2)c2ccc(Cl)cc2)cc1 (configuration not stated) | 2% | 4 | -1% | 2% | 9% | -21
CCCn1c(=N)n(CC(O)COc2ccc(C)cc2)c2ccccc21 (configuration not stated) | 1% | / | ? | -32% | -26% | -18
CC(C)N(C(=O)NC(=O)Nc1ccc(S(=O)(=O)N2CCCC2)cc1)S(C)(=O)=O | 0% | 0 | 2% | 0.65µM* | 0% | 6
CCN1CCN(Cc2ccc(NC(=O)c3ccc(C)c(NC(=O)c4cccc(-c5cn[nH]c(=O)c5)c4)c3)cc2C(F)(F)F)CC1 | 1% | -96* | -1% | ? | -1% | -9
Cc1cccc(NC(=S)NC(=O)c2cccs2)n1 | -4% | 33 | 2.9µM* | 1% | -7% | -5
CC1CC(C)(C)NC(=S)N1CCCC(=O)Nc1ccc(Br)cc1 (configuration not stated) | -6% | -78* | -8% | 3% | ? | 6
O=C(Nc1ccncc1)c1cc2ccccc2cc1O | 1% | -88* | 1% | ? | 5% | -8
